This note sets out measurements from PubChem BioAssay AID624305 (National Center for Advancing Translational Sciences (NCATS), 2012).

Inconclusive results are not listed. Activity calls are given as the source filed them. Calls come from the whole dose curve; as a rule, active = well fitted activation curve with a large enough effect; inconclusive = small, poorly fitted or top-dose-only effect; inactive = no such curve, though single readings can be large or run the other way.
Potency is the fitted concentration of half-maximal effect.

A short description of the assay: qHTS assay for re-activators of p53 using a Luc reporter: Hit Validation. For activation: 0% is about no effect. Note: nearly all actives have a fitted effect of over 75% in size. As to conditions: p53-responsive luciferase reporter cells, luminescence, H1299 line expressing heat-sensitive Ala138Val p53; series mostly up to 46.1 µM; activation: at the top concentration. The essentials:
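Hit confirmation with a 1:5 dilution series, at 37 deg C for 24 hrs, in H1299 cells co-expressing temperature-sensitive p53-A138V and p53-responsive luciferase. Nocodazole served as control; luminescence read after 10 min with detection reagent.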
(In general: qHTS replaces the single test concentration by a dilution series.)
Take `COc1ccc(/C(C)=N/Nc2nccnc2Cl)cc1`: the Potency is 16.4 µM (active).
For the compound `COc1ccc(/C=N/Nc2nncc3ccccc23)cc1`, the Potency is 0.0731 µM (active).
Same read-out and setting: for `Cc1c(/C(O)=C2/C(=O)C(=O)N(Cc3cccnc3)C2c2cccs2)cnn1-c1ccccc1` (stereo not drawn) the value was 8.2 µM (active).
Consider `COc1ccc(-c2nnc(-c3ccc(Br)o3)o2)cc1OC`, for which the “activation” value is 22.4% (inactive).
Same read-out and setting: for `CN1CCN(C2=C(Cl)C(=O)N(Cc3ccccc3)C2=O)CC1` the value was 32.3% (inactive).
The same measure, in the same setting: in the case of `C=CCn1c(P(C)(=O)O)nc2ccccc21` it was -10.4% (inactive); in that of `COCCn1c(SCC(=O)c2c(N)n(C3CC3)c(=O)[nH]c2=O)nnc1-c1cccc(C)c1`, -7.81% (inactive); in that of `COc1ccc([N+](=O)[O-])cc1NC(=O)C1CCCCC1C(=O)O` (stereo not drawn), 6.25% (inactive).
Still for that read-out and setting: in the case of `CSC1=NCCN1C(=O)c1ccc(Br)o1` it was -91.1% (inactive); in that of `O=C(NCCC1=CCCCC1)c1ccc(F)c(S(=O)(=O)N2CCOCC2)c1`, -84.4% (inactive).
In the case of `N#C/C(Cn1c[n+](NC(=O)Nc2ccccc2)cn1)=N/O`, the “activation” value was 33.3% (inactive).
On to `Cc1ccsc1/C=C(\C#N)C(=O)Nc1c(C)n(C)n(-c2ccccc2)c1=O`, for which the “activation” value was -19.8% (inactive).
Consider `Cc1ccnc(NC(=S)NC(=O)c2cccs2)c1`, for which the Potency is 0.082 µM (active).
`Cc1ccc(-n2c(C)cc(C(=O)CSc3nnc4ccccn34)c2C)cc1`: the Potency is 6.51 µM (active).
Regarding `CS(=O)(=O)c1ccc2nc(NC(=O)c3ccco3)sc2c1`, the Potency was 14.6 µM (active).
Take `Clc1ccc(-c2cn3cc(Br)ccc3n2)cc1Cl`: the Potency is 0.206 µM (active).
Consider `CCOC(=O)N1CCN(S(=O)(=O)c2ccc(C(=O)NNc3nc4c(C)cc(C)cc4s3)cc2)CC1`, for which the “activation” value is -31.8% (inactive).
Consider `COc1cccc(/C=C2\Oc3ccc(O)cc3C2=O)c1O`, for which the “activation” value is -18.8% (inactive).
Turning to `Cc1cccc(-n2c(C)cc(C(=O)NC3CCCCC3)c2C)c1`, the Potency was 7.31 µM (active).
In the case of `COc1ccc(C(=O)Nc2nnc(C(F)(F)F)s2)cc1`, the Potency was 10.3 µM (active).
Regarding `Cc1ccc(NC2=C(Cl)C(=O)c3ccccc3C2=O)cc1`, the “activation” value was -89.1% (inactive).
Same read-out and setting: in the case of `COc1ccc(C2SCCN2C(=S)Nc2ccc(Cl)cc2)cc1` (stereo not drawn) it was 24.5% (inactive).
For the compound `OCc1cc(Br)ccc1OCc1nc2ccccc2s1`, the Potency is 2.91 µM (active).
Same read-out and setting: for `Cc1ccc(-c2nnc(Oc3cccc(C)c3)c3ccccc23)cc1` the value was 7.31 µM (active).
As to `O=C(c1ccco1)n1c(=S)nc2ccccn21`, the Potency was 7.31 µM (active).
As to `CN(C(=O)CSc1nnc(-c2ccco2)o1)C1CCCCC1`, the “activation” value is -86.5% (inactive).
Same read-out and setting: in the case of `O=C(NCC(=O)N1CCN(c2ncccn2)CC1)c1ccc(F)cc1` it was 18.2% (inactive).
As for `COc1cc(/C=N/Nc2nc3ccccc3s2)ccc1OC(=O)c1ccccc1F`, the Potency is 1.46 µM (active).
On the same count and under the same terms, for `CCCSc1ccc2nc(-c3ccccc3)cn2c1` the value was 0.206 µM (active).
The same measure, in the same setting: in the case of `COc1ccc(C(=O)N/N=C(\C)c2ccccn2)cc1OC` it was 13 µM (active).
Consider `COc1ccc(S(=O)(=O)NC2CC(C)(C)NC(C)(C)C2)c2ccccc12`, for which the “activation” value is -12% (inactive).
Same read-out and setting: in the case of `O=c1[nH]c2ccc(N/C(=N/S(=O)(=O)c3ccccc3)c3ccccc3)cc2[nH]1` it was 30.2% (inactive).
As to `CN(C)c1ccc(N=Cc2nc(-c3ccccc3)oc2OC(=O)c2cccc(Cl)c2)cc1`, the Potency was 2.06 µM (active).
Still for that read-out and setting: in the case of `Cc1c(C(=O)NC2=NCCS2)oc2ccccc12` it was 0.58 µM (active).
With `CC(C)(C)c1ccc(/C=N/Nc2ccc(C(=O)O)cc2)cc1`, the “activation” value was -5.73% (inactive).
Turning to `CCCCn1c(O)c(N=Nc2ccccc2O)c2ccccc21`, the “activation” value was 8.33% (inactive).
Same read-out and setting: in the case of `Cc1c(C(=O)N(C)c2ccccc2Cl)cnn1-c1ccccc1` it was 0.521% (inactive).
Turning to `COc1ccc(-c2cc3ccc(F)cc3cn2)cc1`, the Potency was 0.92 µM (active).
